# M1 PAM parental: nonselective activator or artifact in parental CHO-K1 calcium assay; hit rate 0.02% among 360,000; ATP EC20, Fluo-8 calcium fluorescence; 0% at ATP EC20, 100% at ATP max; activation, % at 3 µM;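 active = activation above the run cutoff, the mean activation of all test compounds plus 3 SD, cut at about 40% in these data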;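 also: peak over basal fluorescence ratio in a 140 s read after ATP addition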
# M1 antag: human CHRM1 antagonism. hit rate 1.3% among 360,000. P11229. AID 588852. CHO-K1 hM1, Fluo-8 calcium fluorescence, ACh EC80 antagonist. inhibition, % at 3 µM;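 active = percent inhibition above its own plate's cutoff, namely the mean of that plate's compound wells plus 3 SD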;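 also: peak over basal fluorescence ratio during 140 s after agonist addition; 0% = ACh EC80 plus DMSO and 100% = DMSO alone without agonist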
# Target sequence (P11229 whole entry, looked up): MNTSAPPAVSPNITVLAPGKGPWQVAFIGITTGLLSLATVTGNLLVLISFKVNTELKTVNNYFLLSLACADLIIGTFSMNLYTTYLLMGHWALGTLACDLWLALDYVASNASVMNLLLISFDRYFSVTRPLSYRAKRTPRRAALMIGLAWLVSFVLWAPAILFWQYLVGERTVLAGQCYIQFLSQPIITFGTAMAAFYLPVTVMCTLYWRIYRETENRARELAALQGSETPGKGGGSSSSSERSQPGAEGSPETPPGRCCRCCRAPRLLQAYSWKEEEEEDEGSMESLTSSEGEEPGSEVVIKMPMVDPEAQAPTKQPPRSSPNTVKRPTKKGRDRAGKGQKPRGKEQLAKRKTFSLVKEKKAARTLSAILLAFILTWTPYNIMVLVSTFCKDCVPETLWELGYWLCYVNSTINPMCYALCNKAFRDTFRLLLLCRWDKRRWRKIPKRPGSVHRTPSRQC
# M1 ag: activates human CHRM1 receptor | AID 588814 | hit rate 0.33% among 360,000 | CHO-K1 hM1, Fluo-8 calcium fluorescence, agonist mode; 0% DMSO, 100% acetylcholine EC100 | activation, % at 3 µM;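 active = activation above the run's mean compound activation plus 3 SD, cut at about 16% in these data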;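 also: peak over basal fluorescence ratio within a 140 s kinetic read after compound addition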
# CHO-K1 Ca antag: counter-screen for M1 antagonists: effect in parental CHO-K1 cells | ATP-induced calcium, Fluo-8 fluorescence | hit rate 0.6% among 360,000 | inhibition, % at 3 µM;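 active = inhibition above a per-plate cutoff, the plate's mean sample inhibition plus 3 SD, cut at about 24% in these data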;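 also: 0% = DMSO plus EC80 ATP and 100% = DMSO alone without ATP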
# CHRM1 PAM: human CHRM1 positive allosteric modulation | hit rate 0.088% among 360,000 | AID 588819 | activation, % at 3 µM | CHO-K1 hM1, Fluo-8 calcium fluorescence, ACh EC20; 0% = ACh EC20, 100% = maximal ACh; in the data active = activation above about 19%, passing the limit was not always enough
# CHO-K1 Ca ag: counter-screen for M1 agonists: effect in parental CHO-K1 cells; Fluo-8 calcium fluorescence; scaled to maximal ATP response, vehicle zero; activation, % at 3 µM; hit rate 0.48% among 360,000; in the data active = activation above about 15%;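 also: untransfected CHO-K1 host cells lacking M1 receptor as counterscreen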
# An asterisk follows results filed as active; nt = no result shown; ! = a repeat was not active. Compounds with a hit are over-represented: about 2.3% of the library has one in this group of screens.
SMILES,M1 PAM parental,M1 antag,M1 ag,CHO-K1 Ca antag,CHRM1 PAM,CHO-K1 Ca ag
CN(C)CCCN(Cc1ccccc1)C(=S)Nc1ccc(OC(F)F)cc1,8,55*,-8,-3,-26,1
CCOC(=O)c1ccc(NC(=S)NC2CC(C)(C)NC(C)(C)C2)cc1,21,3,42*,-12,-16,0
COC(C[C@H](O)[C@@H](C)[C@@H](O)COCc1ccccc1)OC,14,-2,1,-6,4,1
COc1ccc2cc(S(=O)(=O)N3CCCCCC3)ccc2c1,-11,14,-14,6,-17,0
Cc1ccc(S(=O)(=O)NNc2ccccc2)cc1,-4,-7,0,16,5,0
Cc1nc2nc(SCC(=O)NCCCN3CCCCC3)nn2c(C)c1Cc1ccccc1,-6,14,-11,-2,-18,0
Cn1c(-c2ccccc2)cnc1NCc1cccc([N+](=O)[O-])c1,13,36*,-9,-9,-23,1
Cc1nn(Cc2ccc(Cl)c(Cl)c2)c(C)c1NC(=O)c1noc2c1CCCCC2,5,9,-4,13,27*,1
Cc1cc(N2C(=O)C3C4C=CC(C4)C3C2=O)ccc1NC(=O)c1cccs1 (stereo not given),-13,-7,-7,47*,3,-1
COc1ccc(Cl)cc1C(=O)CSc1nnnn1C1CCCCC1,5,27*,-3,-1,-16,0
O=C(NCCCN1CCCC1=O)c1cccc(S(=O)(=O)N2CCCCC2)c1,22,-4,-6,-19,6,1
CNC(=O)CSc1nnc(C2CC2)n1-c1ccccc1,15,5,-2,-11,6,0
Cc1nnc(NC(=O)CCn2cnc3ccccc3c2=O)s1,10,13,-3,-6,-1,0
NC(=O)c1ccsc1NC(=O)COC(=O)CCCOc1ccccc1,-3,27,3,17,-13,14
O=C(Nc1ccccc1)N1CCN(c2nc(-c3ccccc3)ns2)CC1,-25,32*,3,18,-17,10
CNC(=O)COC(=O)c1c2c(nc3ccccc13)CCC2,-10,12,-3,4,2,1
O=C1NC(Cc2c[nH]c3ccccc23)C(=O)N1Cc1ccccc1 (stereo not given),5,-14,-2,-4,12,1
NS(=O)(=O)c1ccc(CNC(=O)c2cc(=O)c3cc(Cl)ccc3o2)cc1,2,-2,-2,4,2,10
Cc1cc(C)c[n+](CC(=O)c2ccc(-c3ccccc3)cc2)c1,18,36*,-14,-7,-23,0
O=S1(=O)C[C@@H](N2CCN(CC3CC3)CC2)[C@H](COCc2ccccc2)N1,14,4,-1,7,-2,1
On1ccccc1=S,18,-1,1,25*,0,3
O=C(NCc1ccccn1)C1CCCN(S(=O)(=O)c2ccc(Br)cc2)C1 (stereo not given),-9,8,-6,24*,-9,0
O=C(Nc1ccccc1OCc1ccccc1)c1ccccc1Br,18,-15,-4,1,0,9
O=C(c1cc2ccccc2o1)N1CCC(N2CCC(C(=O)N3CCCC3)CC2)CC1,-16,9,-14,24*,-10,-1
c1ccc(COc2ccc(OCCN3CCCC3)cc2)cc1,20,3,-10,-11,-11,2
SMILES,M1 PAM parental,M1 antag,M1 ag,CHO-K1 Ca antag,CHRM1 PAM,CHO-K1 Ca ag
Oc1ccc(N=Nc2ccc3c(c2)OCCO3)c2ncccc12,-3,32*,12,22,-12,17*
S=C(Nc1cccc2ccccc12)NN1CCOCC1,23,-22,-3,-12,10,0
CC(C)(C)c1ccc(C(=O)NC(=S)NNC(=O)COc2ccccc2)cc1,2,4,24*,-4,0,2
COCCCNC(=O)c1csc([C@H]2C[C@H](O)[C@@H](CO)O2)n1,13,-13,-1,-1,10,0
Cc1cc2cc(CNC(=O)c3ccc(S(=O)(=O)N(C)C)cc3)ccc2n1C,-12,30*,-12,22,-26,1
O=c1c2ccccc2sn1-c1ccccc1,-18,6,7,24,8,0
CSc1nnc(SCC(=O)Nc2ccc3[nH]c(=O)[nH]c3c2)s1,8,-4,-2,-4,6,0
O=C(NCCc1nnc2ccc(N3CCCCCC3)nn12)c1ccccc1F,15,-4,-5,-1,4,1
CCOC(=O)[C@]12CCC=C1N(Cc1ccccc1)C(=O)[C@H](CC(=O)N1CCN(C(=O)c3ccco3)CC1)C2,-4,nt,nt,-10,nt,0
O=C(CN1C(=O)C(=O)c2ccccc21)NCCc1ccccc1,19,-10,1,-14,12,2
Cc1ccc(S(=O)(=O)N2CCC(N3CCN(C)CC3)CC2)cc1Cl,4,42*,-14,-15,-21,0
Cc1ccc(CNS(=O)(=O)c2cc3c4c(c2)CCN4C(=O)CC3)cc1,1,-1,1,-3,2,2
O=C(Nc1ccc(Cl)c(Cl)c1)O/N=C/c1ccncc1,1,17,2,28*,-7,12
CC[C@H](C)[C@H]1CNC(=S)N1CC1CCN(CCC23CC4CC(CC(C4)C2)C3)CC1,15,90*,-11,-6,-31,1
CSCc1ccc(C(=O)OCC(=O)NC2CCCC2)o1,-2,-12,-4,-2,9,0
CC(NC(=O)c1cccc(F)c1)C1CC2CCC1C2 (stereo not given),-5,-8,-3,-2,13,0
O=C1/C(=C\c2cccnc2)Sc2ccccc21,13,3,19*,-3,16,1
O=C(NCC1CCCO1)c1ccc2[nH]c3c(c2c1)CCCC3 (stereo not given),11,14,1,-4,-6,1
Cc1cc2nc(C)n(CCCNC(=O)Nc3ccc(C#N)cc3)c2cc1C,19,57*,-6,-9,-22,1
O=C(CCn1c(=S)oc2ccccc21)Nc1ccccc1F,-14,13,-7,26*,-7,0
CC(=O)OCC(=O)[C@@]1(O)CC[C@H]2[C@@H]3CCC4=CC(=O)C=C[C@]4(C)[C@@]3(Cl)[C@@H](Cl)C[C@@]21C,22,-21,37*,-16,-14,0
CCOCc1nnc(NC(=O)C2c3ccccc3Oc3ccccc32)s1,16,12,6,7,-13,20*
